High-throughput results deposited in PubChem BioAssay by several laboratories.
Most compounds without a hit are left out; they make up all but 4.7% or so of the library.
tim10-1 inh = inhibits growth of tim10-1 mutant yeast; S. cerevisiae tim10-1 ts strain growth, BacTiter-Glo, 24 h; inhibition, % at 20 µM; 330,000 tested, 2.2% active; AID 463190;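 active = inhibition of at least 40%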;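 also: mutant grown at 25 °C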
SKKanGAS inh = blocks kanamycin growth of S. pyogenes SKKanGAS strain. inhibition, % at 7.5 µM. AID 1662. 300,000 tested, 1.3% active. BacTiter-Glo, 6 h;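 active = mean replicate score, as percent of positive control median, at least 50; inconclusive = mean below 50 but one replicate at or above 50; inactive = mean and every replicate below 50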;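 also: strain carries kanamycin resistance gene driven by streptokinase promoter and grows in 40 µg/ml kanamycin; loss of luminescence reflects streptokinase promoter inhibition or plain growth inhibition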
PfHsp90 yeast 2 = reduces growth (ATP signal) of yeast expressing P. falciparum Hsp90. inhibition, % at 9.4 µM. 310,000 tested, 0.32% active. S. cerevisiae expressing PfHsp90, BacTiter-Glo ATP, 48 h; yeast lacking PDR1 and PDR3 efflux regulators;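 active = every replicate shows inhibition above about 80%, whatever the replicate mean, limit read from the data; inconclusive = mean inhibition reaches the set limit but some replicate falls short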
tim23-1 inh = inhibits growth of tim23-1 mutant yeast; inhibition, % at 20 µM; AID 463212; S. cerevisiae tim23-1 growth, BacTiter-Glo luminescence, 24 h; 330,000 tested, 1.3% active;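 active = growth inhibition of the mutant yeast at or above 50%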;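 also: temperature-sensitive mutant grown at 25 °C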
ATG4B inh = blocks human ATG4B protease cleavage of LC3 substrate; inhibition, % at 8.33 µM; AID 504462; ATG4B cleavage of LC3-PLA2, NBD-HPC fluorescence, 1 h; Q9Y4P1; 340,000 tested, 0.51% active; in the data active = inhibition above about 40%
Target sequence (Q9Y4P1 whole entry, looked up): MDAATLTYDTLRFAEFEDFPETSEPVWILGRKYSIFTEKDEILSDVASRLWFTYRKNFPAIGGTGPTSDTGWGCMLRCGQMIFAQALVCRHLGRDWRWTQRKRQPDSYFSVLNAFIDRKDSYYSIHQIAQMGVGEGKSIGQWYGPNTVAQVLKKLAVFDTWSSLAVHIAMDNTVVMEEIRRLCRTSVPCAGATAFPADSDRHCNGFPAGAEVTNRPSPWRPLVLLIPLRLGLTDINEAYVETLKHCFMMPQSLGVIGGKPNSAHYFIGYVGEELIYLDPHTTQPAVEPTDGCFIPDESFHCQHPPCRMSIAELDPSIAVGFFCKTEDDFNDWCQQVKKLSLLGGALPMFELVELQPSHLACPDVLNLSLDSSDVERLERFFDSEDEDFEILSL
TIM10 inh = inhibits growth of TIM10 yeast strain; 330,000 tested, 1.4% active; inhibition, % at 10 µM; S. cerevisiae TIM10 strain growth, BacTiter-Glo luminescence, 24 h;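 active = inhibition of 40% or more at the single tested concentration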;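 also: wild-type TIM10 isogenic control strain grown at permissive 25 °C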
A number is an active result; 0 = inactive; ? = inconclusive; - = not tested or not shown.

SMILES	tim10-1 inh	SKKanGAS inh	PfHsp90 yeast 2	tim23-1 inh	ATG4B inh	TIM10 inh
CC(OC(=O)c1cccc(-n2cnnn2)c1)C(=O)NCc1ccccc1 (stereo not given)	0	0	-	0	0	0
COc1ccc(OC)c(-c2cc(C3CCN(c4cc(Cl)nc(N)n4)CC3)[nH]n2)c1	0	0	0	0	0	0
O=C(c1cccnc1)N1CCN(C/C=C/c2ccccc2)CC1	0	0	0	0	0	0
Cc1ccc2nc(NNC(=O)c3ccc4c(c3)OCCO4)sc2c1	0	0	0	0	0	0
O=C(c1ccccc1)[C@@H]1[C@@H]2C(=O)N(c3ccc(F)cc3)C(=O)[C@@H]2C2CCCN21 (stereo not given in full)	0	0	0	0	0	0
COCCCn1c(=O)/c(=C\c2ccccc2OC(F)F)s/c1=C(/C#N)C(=O)NC(C)C	0	0	0	0	0	0
CCCC(c1nnnn1Cc1ccco1)N1CCN(c2ccccc2)CC1 (stereo not given)	0	0	0	0	0	0
Cc1ccc(-c2nn(-c3ccccc3)cc2/C=N/n2c(-c3cccs3)n[nH]c2=S)cc1	0	55.0	-	0	0	0
Cc1nn(C)c(C)c1NS(=O)(=O)c1ccc(Cl)s1	0	-	0	0	0	0
CC(=O)Nc1ccc(Nc2cc(C(C)C)nc3c(-c4ccccc4)c(C)nn23)cc1	0	87.7	107.8	0	0	0
COc1cc(C)ccc1NC(=O)Cc1csc(NC(=O)Nc2ccccc2OC)n1	0	56.1	-	0	0	0
COc1cccc(C(=O)NC(c2ccccc2)C2CCCC2)c1 (stereo not given)	0	0	0	0	0	0
Cn1ccnc1SCC(=O)c1c(N)n(C)c(=O)n(C)c1=O	0	-	-	0	0	0
S=C(NCCCCNC(=S)NCc1ccccc1)NCc1ccccc1	0	0	0	0	0	0
Cc1ccc(COc2ccccc2-c2cc(C(=O)N/N=C/c3cccnc3)[nH]n2)cc1	0	63.2	0	0	0	0
CCCc1nnc(NC(=O)CCC(=O)NCc2ccc(Cl)cc2Cl)s1	0	0	0	0	0	0
CCc1cc(C(=O)NCC(c2ccc(OC)cc2)N2CCOCC2)sc1C (stereo not given)	0	-	0	0	0	0
O=C(COc1cccc(F)c1)N1c2ccccc2Sc2ccccc21	0	0	0	0	0	0
O=S(=O)(Nc1nc2ccccc2nc1N1CCN(c2ccccn2)CC1)c1ccc(Cl)cc1	-	-	104.0	-	0	-
COC(=O)[C@H](C)N1C/C=C\COc2c(Cl)cc(Cl)cc2S1(=O)=O	0	-	0	0	0	0
Cc1ccc(NC(=O)Nc2nc3ccccc3s2)cc1NC(=O)Nc1nc2ccccc2s1	0	75.8	0	0	0	0
COC(=O)c1sc2ccccc2c1NC(=O)c1ccc(S(=O)(=O)N2CCCC(C)C2)cc1 (stereo not given)	0	0	0	0	0	0
CCn1c(=O)c(C(=O)Nc2nc3ccccc3[nH]2)c(O)c2ccccc21	0	103.1	0	0	0	0
O=C(COc1ccc(Cl)cc1Cl)Nc1ccc(-c2ccc(N3CCOCC3)nn2)cc1	0	50.6	-	0	0	0
O=C(COC(=O)c1ccccc1Nc1ccccc1)NCc1ccccc1	0	0	-	0	0	0
SMILES	tim10-1 inh	SKKanGAS inh	PfHsp90 yeast 2	tim23-1 inh	ATG4B inh	TIM10 inh
O=[N+]([O-])c1ccc(/C=N/Nc2nc(-c3ccccc3)c3cc(Br)ccc3n2)o1	0	94.7	0	0	0	0
O=C(CN1CCc2ccccc2C1)Nc1ccccc1N1CCCCCC1	0	85.6	0	0	0	0
COc1ccc(OC)c(/C=N/n2c(-c3n[nH]c4c3CCC4)n[nH]c2=S)c1	0	50	0	0	0	0
COC(=O)c1ccc(C(=O)OC)c(NC(=O)CN(C)Cc2cccc(Cl)c2Cl)c1	0	69.1	0	0	0	0
CC(=NNc1nc2ccccc2s1)c1ncccn1	-	-	114.6	-	0	-
O=C(CSc1nnc(NC(=O)C2CC(=O)N(c3ccc(F)cc3)C2)s1)NCc1ccco1 (stereo not given)	0	54	0	0	0	0
COc1cccc(NC(=O)c2ccccc2F)c1	0	-	0	0	0	0
O=C(N/N=C/c1ccccn1)c1cc(-c2ccccc2)nc2ccccc12	0	0	-	0	0	0
O=C(N/N=C/c1cc([N+](=O)[O-])ccc1O)c1ccncc1	0	92	0	0	0	0
COC(=O)[C@]1(C)N[C@H](CN(C)C(=O)Nc2ccc(Cl)cc2)[C@@H]2C(=O)N(C)C(=O)[C@@H]21	0	-	0	0	0	0
O=C(NNC(=O)c1cc(-c2ccc(Cl)c(Cl)c2)nc2ccccc12)Nc1ccccc1	0	76	0	0	0	0
COc1ccc(OC)c(/C=N/N(C)c2ccccc2)c1	0	0	0	0	0	0
Cc1ccc(S(=O)(=O)N(C)c2ccc(OCC(=O)NCC3(N(C)C)CCCCC3)cc2)cc1	0	0	0	0	0	0
O=S(=O)(NC(=NCc1ccccc1)c1ccccc1)c1ccc(Br)cc1	0	52.4	0	0	0	0
CC(Oc1ccc2ccc(=O)oc2c1)C(=O)NC1CCN(Cc2ccccc2)CC1 (stereo not given)	0	0	0	0	0	0
C/C(=N\NC(=O)c1cc2ccccc2cc1O)c1ccc(C)o1	0	62	0	0	0	0
CCN1CCN(CCC(=O)Nc2cc(OC)ccc2OC)CC1	0	0	0	0	0	0
Cc1cc(C)c2nc(NNC(=O)c3ccc(S(=O)(=O)N4CC(C)CC(C)C4)cc3)sc2c1 (stereo not given)	0	82	0	0	0	0
OCCCCC#Cc1c(-c2ccsc2)sc2ccccc12	0	65	0	0	0	0
COc1ccc(-c2nnc(Nc3nc4c(OC)cccc4s3)o2)cc1	-	73.2	0	-	0	-
COc1ccc(NC(=O)c2cn(C)c(=O)c3cc(OC)c(OC)cc23)c(OC)c1	0	0	0	0	0	0
O=C(O)CCS(=O)(=O)c1nc(-c2cccs2)cc(C(F)(F)F)n1	0	0	0	0	0	0
O=C(O)c1ccc(CSc2nc(-c3ccc(Cl)cc3)cc(C(F)(F)F)n2)cc1	0	52	0	0	0	0
NC(=O)NC(=O)CSc1nc2sc(-c3ccccc3)cc2c(=O)n1-c1ccccc1	0	62	-	0	0	0
Cc1cc(Br)ccc1NC(=O)CNC(=O)CN1C(=O)NC2(CCCCCC2)C1=O	0	0	0	0	0	0
O=C(c1ccc(Cl)c(S(=O)(=O)N2CCCC2)c1)N1CCN(c2ccccn2)CC1	0	0	-	0	0	0
Oc1ccc(C=NN=C2c3ccccc3-c3ccccc32)c(O)c1	-	-	137.2	-	0	-
Cc1ccc2nc(NNC(=O)c3ccc(S(=O)(=O)N4CCc5ccccc5C4)cc3)sc2c1	0	79	0	0	0	0
CCOC(=O)C1CCCN(C2CC(=O)N(c3ccc(C)cc3)C2=O)C1 (stereo not given)	0	0	0	0	0	0
Cn1cc(CNC(=O)c2cc(COc3ccc4c(c3)CCCC4)on2)cn1	0	0	0	0	0	0
